# NTMT1 inh – Primary qHTS for Inhibitors of N-terminal methyltransferase 1 (NTMT1): MTaseGlo Assay; N-terminal Xaa-Pro-Lys N-methyltransferase 1 (Homo sapiens), Q9BV86; Potency, µM (doses to about 114 µM), without a hit: at the top dose activity change, negative = inhibition, usual class: inhibitors; NTMT1 MTase-Glo SAH luminescence, purified enzyme; 59,000 compounds, 2.5% hits;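 note: potency is the fitted concentration of half-maximal effect; plate controls were DMSO vehicle for no effect and no enzyme for full effect; nearly all actives have a fitted effect of over 65% in size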
# Target sequence (Q9BV86 whole entry, looked up): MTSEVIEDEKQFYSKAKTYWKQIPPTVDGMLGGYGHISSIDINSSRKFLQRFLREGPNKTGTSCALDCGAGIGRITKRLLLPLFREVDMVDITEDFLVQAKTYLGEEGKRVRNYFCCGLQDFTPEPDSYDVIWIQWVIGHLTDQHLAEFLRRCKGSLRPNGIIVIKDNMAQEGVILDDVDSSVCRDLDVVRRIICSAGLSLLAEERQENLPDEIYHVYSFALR
# p53null 39C tox – qHTS Screen for Compounds that Selectively Target Cancer Cells with p53 Mutations: Cytotoxicity of p53 Null Cells at the Nonpermissive Temperature; H1299 p53-null (neo) cells, 39C, ATPlite viability, 24 h; Potency, µM (titrated, usually from 46.1 µM), for inactives: at the highest dose activity, negative = cell killing, actives largely listed as cytotoxic; 55,000 compounds, 0.97% hits; AID 904, 2007;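 note: potency is the fitted concentration of half-maximal effect; 0% = DMSO only and -100% = full killing by 100 µM tamoxifen; nearly all actives have a fitted effect of over 50% in size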
#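 Temperature-shift cytotoxicity format: compound titrations on p53-null or A138V-expressing H1299 cells held 24 hr at 39C, cell ATP then measured, AC50 from Hill model.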
# OvCa metastasis – Primary qHTS assay for Inhibitors of ovarian cancer metastasis using an organotypic tumor microenvironment (TME) model; AID 1963576, 2024; SKOV3ip1-GFP adhesion/invasion on 3D omental model, fluorescence; Potency, µM (series often up to 45.8 µM), inactives show top-dose activity change, negative = inhibition, actives largely listed as inhibitors; 46,000 compounds, 0.1% hits;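 note: potency is the fitted concentration of half-maximal effect; plate controls were DMSO wells for no effect and tomatine positive control wells for full effect; nearly all actives have a fitted effect of over 65% in size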
#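 Adhesion/invasion was scored as fixed GFP-labeled SKOV3ip1 cell counts (488/509 nm), normalized to DMSO and tomatine controls. Cancer cells in serum-free medium, with four compound doses (0.36-46 umol/L), sat 2 hr at RT then 16 hr at 37 C on a 48 hr fibroblast/mesothelial/ECM culture.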
# p53null 32C kill – qHTS Screen for Compounds that Selectively Target Cancer Cells with p53 Mutations: Cytotoxicity of p53 Null Cells at the Permissive Temperature; Potency, µM (doses to about 46.1 µM), for the others: at the highest dose activity change, negative = cytotoxicity, actives largely listed as cytotoxic; 55,000 compounds, 0.62% hits; H1299-neo p53 null cells, ATP luminescence, 24 h, 32C; AID 903, 2007;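 note: potency is the fitted concentration of half-maximal effect; 0% = DMSO only and -100% = full killing by 100 µM tamoxifen; nearly all actives have a fitted effect of over 55% in size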
#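 Overnight 37C seeding (600 cells/well) of H1299-neo preceded a 24 hr, 32C exposure to compounds up to 46 uM. ATP levels, read by luminescence after 20 min at RT, indicated surviving cells.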
# DYRK1A inh-1 – Assay for Inhibitors of Dual-Specificity Tyrosine-(Y)-Phosphorylation Regulated Kinase 1A (Kinase-Glo assay); Potency, µM (titrated, usually from 76.9 µM), for the others: top-dose activity change, negative = inhibition, most hits filed as inhibitors; recombinant DYRK1A, Kinase-Glo ATP depletion luminescence; shares compounds with NTMT1 inh; 100 compounds, 80% hits; AID 2705, 2010
# CLK4 inh-1 – Confirmation Assay for Inhibitors of CDC-like Kinase 4 (Kinase-Glo Assay): SAR round 2; shares compounds with NTMT1 inh; recombinant Clk4, Kinase-Glo ATP luminescence, 4.5 h; Potency, µM (top dose mostly 76.9 µM), for inactives: at the top dose activity, negative = inhibition, hits mostly inhibitors; 90 compounds, 90% hits
# Target sequence (Q9HAZ1 whole entry, looked up): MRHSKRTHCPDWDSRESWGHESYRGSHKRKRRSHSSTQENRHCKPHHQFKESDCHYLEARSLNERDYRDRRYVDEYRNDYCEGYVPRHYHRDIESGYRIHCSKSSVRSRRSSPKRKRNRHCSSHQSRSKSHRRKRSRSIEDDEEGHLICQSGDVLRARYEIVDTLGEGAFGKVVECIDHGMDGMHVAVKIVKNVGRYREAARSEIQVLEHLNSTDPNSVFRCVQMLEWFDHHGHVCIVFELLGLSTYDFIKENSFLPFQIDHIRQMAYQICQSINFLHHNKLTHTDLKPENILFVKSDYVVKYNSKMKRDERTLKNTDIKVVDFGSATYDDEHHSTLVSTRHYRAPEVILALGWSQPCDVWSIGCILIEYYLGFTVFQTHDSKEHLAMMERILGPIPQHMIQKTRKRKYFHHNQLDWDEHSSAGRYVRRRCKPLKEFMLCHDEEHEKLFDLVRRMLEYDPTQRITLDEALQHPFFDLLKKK
# CLK4 inh-2 – Kinase Inhibition Study on Inhibitors of CDC-like Kinase 4 (Reaction Biology data): SAR round 2; shares compounds with NTMT1 inh; Reaction Biology kinase assay, 10 uM ATP; Potency, µM, actives largely listed as inhibitors; 65 compounds, 100% hits; calls by dose curve
# DYRK1A inh-2 – Kinase Inhibition Study on Inhibitors of Dyrk1a (Reaction Biology data); Reaction Biology kinase assay, 10 uM ATP; shares compounds with NTMT1 inh; 65 compounds, 90% hits; Potency, µM, most hits filed as inhibitors;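 active = compounds that showed inhibition of Dyrk1a and received a fitted potency; inactive = compounds that showed no inhibition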
# CLK2 RBC – Kinase Inhibition Study on Inhibitors of CDC-like Kinase 2 (Reaction Biology data). 65 compounds, 90% hits. shares compounds with NTMT1 inh. Reaction Biology kinase assay, 10 uM ATP. Potency, µM, usual class: inhibitors;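 active = compound that inhibits Clk2 kinase in the dose series, with an IC50 potency reported; inactive = no inhibition seen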
# CLK3 RBC – Kinase Inhibition Study on Inhibitors of CDC-like Kinase 3 (Reaction Biology data) | shares compounds with NTMT1 inh | recombinant CLK3 kinase assay, 10 uM ATP | Potency, µM, most hits filed as inhibitors | 65 compounds, 40% hits;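 active = compounds that inhibited Clk3 enough in the ten-dose series to give a half-maximal potency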
# DYRK1B RBC – Kinase Inhibition Study on Inhibitors of Dyrk1b (Reaction Biology data) | shares compounds with NTMT1 inh | AID 504429, 2011 | Potency, µM, hits mostly inhibitors | Recombinant Dyrk1b kinase assay, 10 uM ATP | 65 compounds, 80% hits;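 active = compounds whose dose response shows an inhibitor phenotype against the kinase Dyrk1b; inactive = compounds showing no inhibitor phenotype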
# CLK1 RBC – Kinase Inhibition Study on Inhibitors of CDC-like Kinase 1 (Reaction Biology data); shares compounds with NTMT1 inh; recombinant Clk1 kinase assay, 10 uM ATP; Potency, µM, hits mostly inhibitors; 65 compounds, 90% hits; AID 504430, 2011;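 active = compounds that block the splicing kinase Clk1 enough to give a fitted half-inhibition concentration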
# Sfp qHTS opt – qHTS Assay for Inhibitos of Bacillus subtilis Sfp phosphopantetheinyl transferase (PPTase): Chemistry Optimization Followup; shares compounds with NTMT1 inh; purified Sfp PPTase enzyme activity, qHTS; Potency, µM (titrated, usually from 114 µM), inactives show at the top dose activity change, negative = inhibition, most hits filed as inhibitors; 230 compounds, 78% hits
# Bsub HM489 growth – qHTS for Inhibitos of Bacillus subtilis Sfp phosphopantetheinyl transferase (PPTase): Chemistry Optimization Followup in B. Subtilis HM489; 220 compounds, 50% hits; Potency, µM (doses to about 114 µM), for the others: at the top dose activity change, negative = inhibition, hits mostly inhibitors; B. subtilis HM489 (acpS-) growth, BacTiter-Glo, 5 h; shares compounds with NTMT1 inh
# Sfp gel opt – Gel-Based Assay for Inhibitos of Bacillus subtilis Sfp phosphopantetheinyl transferase (PPTase): Chemistry Optimization Followup; AID 540355, 2011; Potency, µM (titrated, usually from 250 µM), without a hit: at the highest dose activity change, negative = inhibition, usual class: inhibitors; shares compounds with NTMT1 inh; purified Sfp PPTase, gel-based product detection; 220 compounds, 54% hits
# Sfp SAR2 – qHTS Assay for Inhibitors of Bacillus subtilis Sfp phosphopantetheinyl transferase (PPTase): SAR Round 2 | shares compounds with NTMT1 inh | purified Sfp enzyme, PPTase activity, qHTS | Potency, µM (highest dose often 57.1 µM), inactives show at the highest dose activity change, negative = inhibition, most hits filed as inhibitors | 230 compounds, 87% hits | AID 602370, 2012
# HSD17B4 counter – Extended Characterization of HPGD Inhibitors: Counterscreen Against HSD17b4; shares compounds with NTMT1 inh; purified HSD17B4, estradiol/NAD+, NADH fluorescence; Potency, µM (doses to about 57.1 µM), for inactives: at the top dose activity change, negative = inhibition, most hits filed as inhibitors; 230 compounds, 10% hits; AID 743187, 2013
# ALDH1A1 inh – Extended Characterization of HPGD Inhibitors: Counterscreen Against ALDH1A1. shares compounds with NTMT1 inh. recombinant ALDH1A1, NADH fluorescence, propionaldehyde/NAD+. Potency, µM (highest dose often 57.1 µM), for inactives: top-dose activity change, negative = inhibition, actives largely listed as inhibitors. 230 compounds, 93% hits
# NNMT counter – Counterscreen qHTS for Inhibitors of N-terminal methyltransferase 1 (NTMT1): NNMT MTaseGlo assay; shares compounds with NTMT1 inh; NNMT MTase-Glo luminescence, SAH detection; Potency, µM (titrated, usually from 57.1 µM), without a hit: at the highest dose activity, negative = inhibition, usual class: inhibitors; 120 compounds, 10% hits; AID 1645878, 2021
# * = called active by the depositor; i = inactive; ? = inconclusive; . = not tested or not shown; [ ] = dose if it differs, or a comment. Many of the other results were omitted from the sample, so hits are more common in it than they were. Unless noted, calls come from the whole dose curve; as a rule, active = well fitted curve in the direction sought with a large enough effect; inconclusive = small, poorly fitted or top-dose-only effect, or another doubt; inactive = no such curve, though single readings can be large; an effect the other way counts as inactive or inconclusive.
SMILES,NTMT1 inh,p53null 39C tox,OvCa metastasis,p53null 32C kill,Sfp qHTS opt,Bsub HM489 growth,Sfp gel opt,Sfp SAR2,HSD17B4 counter,ALDH1A1 inh,others
O=C(Nc1ccc(S(=O)(=O)Nc2nccs2)cc1)C1CCC2(CC1)CC2,5%,.,.,.,.,.,.,.,.,.,
CCNC(=O)c1ccc(-c2ccc3ncnc(NCc4ccc(C)o4)c3c2)o1,?,.,.,.,.,.,.,.,.,.,CLK4 inh-1=0.52µM*;CLK4 inh-2=1.4*;DYRK1A inh-2=6.3µM*;CLK2 RBC=4.2µM*;CLK3 RBC=i;DYRK1B RBC=6.7µM*;CLK1 RBC=5.4µM*
CC(=O)c1ccc(-c2ccc3ncnc(NCc4ccc(C)o4)c3c2)o1,?,.,.,.,.,.,.,.,.,.,CLK4 inh-1=0.29µM*;CLK4 inh-2=0.56*;DYRK1A inh-2=5.8µM*;CLK2 RBC=6.9µM*;CLK3 RBC=i;DYRK1B RBC=10µM*;CLK1 RBC=7µM*
CCOC(=O)c1ccc(-c2ccc3ncnc(NCc4ccc(C)o4)c3c2)o1,?,.,.,.,.,.,.,.,.,.,DYRK1A inh-1=5.8µM*
Cc1cc(C)nc(NC(=S)N2CCN(Cc3c(F)cccc3Cl)CC2)c1,-19%[57.5 µM],.,.,.,8.3µM*,-23%,-42%,?,-12%,11µM*,
COc1cc(N2CCC(N3CCN(C)CC3)CC2)ccc1Nc1ncc(Cl)c(Nc2ccccc2P(C)(C)=O)n1,0%,.,.,.,.,.,.,.,.,.,
CN(CC1CCCO1)c1ncnc2ccc(-c3ccc4c(c3)OCO4)cc12 (stereo not drawn),10%,.,.,.,.,.,.,.,.,.,CLK4 inh-1=0.058µM*
Cc1csc(CNc2ncnc3ccc(-c4ccc(C(C)O)o4)cc23)n1 (stereo not drawn),?,.,.,.,.,.,.,.,.,.,CLK4 inh-1=1µM*
CN1CCC(Nc2nc(Nc3ccc(Oc4ccccc4)cc3)c3c(=O)[nH]cc(Br)c3n2)CC1,0%[57.5 µM],.,.,.,.,.,.,.,.,.,
CC(C)c1ccccc1-c1nc2c(c(NCc3ccc(-c4cccnc4)cc3)n1)CCNC2,0%,.,.,.,.,.,.,.,.,.,
CC(C)n1c(/C=C/c2ccccc2)nc2ccccc21,.,4%[1.84 µM],.,?,.,.,.,.,.,.,
O=C(Nc1cccc(C(F)(F)F)c1)c1cc(-c2ccc(Cl)cc2)on1,8%,16%,17%,1%,.,.,.,.,.,.,
c1nc(NCC2CCCC2)c2cc(-c3ccc4c(c3)OCO4)ccc2n1,?,.,.,.,.,.,.,.,.,.,DYRK1A inh-1=0.065µM*
Cc1cc(CNc2ncnc3ccc(-c4ccc5c(c4)OCO5)cc23)c(C)o1,?,.,.,.,.,.,.,.,.,.,DYRK1A inh-1=0.37µM*;CLK4 inh-2=0.44*;DYRK1A inh-2=0.58µM*;CLK2 RBC=15µM*;CLK3 RBC=i;DYRK1B RBC=4.9µM*;CLK1 RBC=0.86µM*
COc1ccc(NC(=O)Nc2ccc(-c3nc4ccccc4[nH]3)cc2)cc1OC,-1%,.,.,.,.,.,.,.,.,.,

# High-throughput results (PubChem BioAssay)
